# Hit rate of the full screen: of about 310,000 compounds, about 14,000 (4.5%) showed an effect of 50% or more. Effects have a minus sign here. This excerpt belongs to a sample that is enriched for strong results.
# Target: human ether-à-go-go-related gene (hERG) potassium channel (human, UniProt Q12809)
# Test: primary screen, population patch clamp on CHO cells stably expressing hERG; higher = less effect of the substance
# 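Note: peak tail current of the secondary pulse compared with the same well before compound.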
# Chain of human ether-à-go-go-related gene (hERG) potassium channel (Q12809 whole entry, looked up): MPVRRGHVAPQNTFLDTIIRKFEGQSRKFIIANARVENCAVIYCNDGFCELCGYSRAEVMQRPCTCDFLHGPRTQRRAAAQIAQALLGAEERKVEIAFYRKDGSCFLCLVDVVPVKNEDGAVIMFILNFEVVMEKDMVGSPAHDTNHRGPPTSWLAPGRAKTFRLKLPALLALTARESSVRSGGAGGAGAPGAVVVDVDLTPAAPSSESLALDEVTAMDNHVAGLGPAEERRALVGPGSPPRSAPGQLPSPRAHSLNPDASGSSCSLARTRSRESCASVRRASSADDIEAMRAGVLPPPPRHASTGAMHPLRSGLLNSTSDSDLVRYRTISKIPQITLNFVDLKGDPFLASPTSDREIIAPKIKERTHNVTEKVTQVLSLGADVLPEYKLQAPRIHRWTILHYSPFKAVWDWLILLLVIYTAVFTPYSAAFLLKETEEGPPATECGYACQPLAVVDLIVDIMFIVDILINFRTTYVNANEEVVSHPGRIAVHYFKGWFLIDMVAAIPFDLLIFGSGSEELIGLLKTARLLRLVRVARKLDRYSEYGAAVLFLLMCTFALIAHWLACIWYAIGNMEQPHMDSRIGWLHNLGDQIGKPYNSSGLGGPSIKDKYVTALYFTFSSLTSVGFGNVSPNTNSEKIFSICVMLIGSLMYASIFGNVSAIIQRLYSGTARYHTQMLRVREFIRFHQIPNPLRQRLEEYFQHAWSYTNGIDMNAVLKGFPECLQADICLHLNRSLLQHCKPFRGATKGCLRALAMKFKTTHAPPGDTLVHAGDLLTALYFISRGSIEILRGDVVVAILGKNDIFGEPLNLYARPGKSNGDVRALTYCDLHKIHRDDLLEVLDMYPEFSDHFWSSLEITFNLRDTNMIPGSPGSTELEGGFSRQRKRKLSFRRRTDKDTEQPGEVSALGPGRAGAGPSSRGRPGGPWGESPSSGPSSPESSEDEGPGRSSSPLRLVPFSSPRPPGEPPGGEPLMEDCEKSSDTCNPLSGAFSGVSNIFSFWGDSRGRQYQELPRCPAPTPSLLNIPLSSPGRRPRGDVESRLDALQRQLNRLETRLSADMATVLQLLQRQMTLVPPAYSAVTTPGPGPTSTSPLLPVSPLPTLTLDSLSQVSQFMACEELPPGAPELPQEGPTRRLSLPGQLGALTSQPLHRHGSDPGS
row,Structure (SMILES),"hERG current change (%, negative = inhibition) at 10uM [%]"
1,N#Cc1ccc(-c2ccc3c(c2)OCO3)nc1SCC(=O)OCc1ccccc1,9.22
2,COc1ccc(C(CCNC(C)c2ccccc2)C(C)C)cc1 (centres unmarked),-4.48
3,O=C(CSc1nc(-c2ccccc2)nn1C(=O)c1ccccc1)Nc1cccc([N+](=O)[O-])c1,2.83
4,COc1ccccc1C(=O)NCCSCc1ccccc1Cl,-15.4
5,CCOc1ncccc1C(=O)NNC(=O)c1cccc(S(=O)(=O)Nc2ccc(OC)cc2)c1,6.87
6,CCOc1cc(CNCC(C)C)c(Cl)cc1OCC(=O)Nc1ccccc1,-15.2
7,Cn1c(CNc2ccccc2)nc2ccccc21,4.27
8,CCN1C(=O)CC(N2CCN(c3cccc(OC)c3)CC2)C1=O (centres unmarked),14.1
9,O=c1c2ccccc2nc(N2CCCC2)n1-c1ccc(Cl)cc1,-3.18
10,CCN(Cc1ccccc1)C(=O)CCS(=O)(=O)c1ccc2c(c1)n(C)c(=O)c(=O)n2C,-15
11,COc1ccc(CN(CCO)CCO)cc1[N+](=O)[O-].Cl,3.54
12,COc1ccc(CC(=O)NCC2CCCN(Cc3ccc(OC(F)(F)F)cc3)C2)cc1 (centres unmarked),-63.7
13,CCC1(c2ccccc2)NC(=O)N(CC(=O)Nc2ccccc2N2CCCCC2)C1=O (centres unmarked),-15.8
14,COc1ccc(CCNC(=O)c2ccc3c(c2)NC(=O)C(CSCc2cc(C)ccc2C)N3)cc1OC (centres unmarked),12.2
15,CC(Sc1ccccc1)C(=O)N(CCC#N)Cc1cccnc1 (centres unmarked),6.64
16,Cc1ccc(C2N(c3ccccc3)C(=S)N3CCCN23)cc1 (centres unmarked),7
17,CCOc1ccccc1NC(=O)COC(=O)c1cc[n+]([O-])cc1,12.3
18,CCOc1cc(C(=S)N2CCCCC2)ccc1OS(=O)(=O)c1ccc(Cl)cc1,-1.37
19,Clc1ccc(OCCCCCN2CCOCC2)cc1,-37.6
20,CCCCCCC1CC(C)(C(=O)C[NH2+]c2nncs2)OC1=O.[Br-] (centres unmarked),-66.3
21,O=C(CCCC(=O)N(CC(=O)NC1CCCCC1)c1ccc(F)cc1)Nc1ccccn1,7.12
22,CC(CC(=O)Nc1cc(S(=O)(=O)N2CCOCC2)ccc1OCC(F)(F)F)c1ccccc1 (centres unmarked),-50.2

row,Structure (SMILES),"hERG current change (%, negative = inhibition) at 10uM [%]"
1,COC(=O)c1ccccc1NC(=O)CN1CCN(C(=O)c2ccco2)CC1,-51.6
2,CCN(CC)c1nc(N2CCN(C)CC2)nc2ccccc12.Cl,-44.3
3,Cn1nc(C(=O)N2CCOCC2)c([N+](=O)[O-])c1C(=O)N1CCOCC1,-54.4
4,O=c1[nH]c(=O)n(CCC2=CCCCC2)c(O)c1/C=N/Nc1ccccc1,14.8
5,O=C(Nc1nnc(-c2ccncc2)o1)c1ccc2ccccc2c1,-3.08
6,Cc1ccc(-c2ccc(S(=O)(=O)N3CC(C)OC(C)C3)cc2)cc1 (centres unmarked),18.7
7,CC(C)(C)SCCNC(=O)CN1C(=O)c2ccccc2S1(=O)=O,-5.6
8,Cc1ccc(CS(=O)Cc2ccc(C(=O)NC3CCC(C)CC3)o2)cc1 (centres unmarked),-51
9,COc1ccc2[nH]c3c(=O)n(CCCN4CCOCC4)cnc3c2c1,-3.86
10,CCS(=O)(=O)N1CCC(C(=O)NCc2cccnc2)CC1,-11.7
11,Cn1nc(C(F)(F)F)c(-c2cccc(C(F)(F)F)c2)c1NC(=O)c1ccco1,-66.6
12,Clc1ccc(/C=N/c2c(-c3ccc(Cl)cc3)nc3n2CCS3)cc1,1.1
13,C=CCn1c(SCc2ccc(C#N)cc2)nnc1-c1cccc(Cl)c1,-72.7
14,COc1cc(Br)c(-c2sc(Nc3ccccc3)n[n+]2-c2ccccc2)cc1OC.[Cl-],-68.7
15,C=CCNc1sc(C(=O)C(C)(C)C)c(N)c1C#N,5.11
16,O=[N+]([O-])c1ccc(Cc2ccncc2)cc1,-26.9
17,Cc1ccc(-n2cc(CNCCCn3cccn3)c(-c3cccc(C)c3)n2)cc1,-71.6
18,COc1cc2cc(CN(CCN3CCOCC3)C(=O)Nc3ccc(F)cc3)c(=O)[nH]c2cc1OC,-28.6
19,C=CCSc1nnc(-c2ccccc2N=Cc2c(C)[nH]n(-c3ccccc3)c2=O)c(=O)[nH]1,-26.5
20,CCOC(=O)C1(Cc2ccccc2C)CCCN(S(=O)(=O)CC)C1 (centres unmarked),13.9
21,NC(=O)Cn1c(=O)n(C2CCCCC2)c(=O)c2c3c(sc21)CCCCC3,-6.3
22,CCOC(=O)N1CCN(CC(=O)Nc2ccc(F)cc2)CC1,-82
